From PubChem BioAssay
Only some compounds are listed: those with a hit (about 1.3% of all), similar ones and a draw of the others.
NCOA1 inh: human NCOA1 inhibition | Q15788 | HEK293 GAL4-SRC1 luciferase reporter, luminescence | inhibition, % at 3.6 µM | actives 0.12% (n = 360,000);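 active = inhibition above the campaign mean plus 3 SD, with each screening campaign given its own cutoff, cut at about 60% in these data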
Gli-Sufu antag: blocks Gli-Sufu signaling in a luciferase reporter | actives 0.74% (n = 340,000) | inhibition, % at 5 µM | Sufu-KO-LIGHT fibroblasts, Gli luciferase reporter luminescence;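 active = inhibition above about 55%, limit read from the data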
LRH-1 inv ag: NR5A2 inverse agonism in reporter assay | inhibition, % at 3.6 µM | HEK293T StAR-luciferase reporter, LRH-1 transfected, 24 h | actives 0.13% (n = 360,000) | AID 602396;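 active = inhibition above the mean inhibition of all tested compounds plus 3 SD, cut at about 73% in these data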
Target sequence (O00482 whole entry, looked up): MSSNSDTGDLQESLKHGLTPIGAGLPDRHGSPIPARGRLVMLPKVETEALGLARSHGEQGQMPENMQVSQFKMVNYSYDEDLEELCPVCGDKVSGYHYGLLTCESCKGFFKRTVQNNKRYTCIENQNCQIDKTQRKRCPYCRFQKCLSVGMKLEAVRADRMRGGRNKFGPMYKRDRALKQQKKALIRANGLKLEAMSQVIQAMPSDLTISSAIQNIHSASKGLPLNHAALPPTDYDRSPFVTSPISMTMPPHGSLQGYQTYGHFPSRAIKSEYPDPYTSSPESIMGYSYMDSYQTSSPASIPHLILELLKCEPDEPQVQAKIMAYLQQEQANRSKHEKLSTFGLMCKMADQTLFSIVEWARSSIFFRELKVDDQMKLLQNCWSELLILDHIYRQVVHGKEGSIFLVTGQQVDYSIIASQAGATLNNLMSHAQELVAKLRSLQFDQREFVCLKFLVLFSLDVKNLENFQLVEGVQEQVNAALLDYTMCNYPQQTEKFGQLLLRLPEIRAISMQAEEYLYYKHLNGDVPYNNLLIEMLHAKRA
NCOA2 inhibitor: human SRC2 (NCOA2) inhibition; Q15596; inhibition, % at 9 µM; actives 0.17% (n = 370,000); HEK293 GAL4-SRC2 luciferase reporter, luminescence;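 active = inhibition above the mean inhibition of all tested compounds plus 3 SD, set per campaign, cut at about 52% in these data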
NR2F2 inh: NR2F2 (human) inhibition, primary screen. inhibition, % at 8.6 µM. actives 0.7% (n = 370,000). HEK293T NGFI-A luciferase reporter, luminescence. P24468;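 active = inhibition above a per-plate cutoff, mean inhibition of test wells between control levels plus 3 SD, cut at about 38% in these data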;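 note: cells cotransfected with COUP-TFII expression vector driving the NGFI-A reporter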
SRC3 inh: human NCOA3 inhibition; HEK293 GAL4-SRC3 luciferase reporter, luminescence; inhibition, % at 3.6 µM; actives 0.17% (n = 360,000); AID 588352;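 active = inhibition above a per-campaign cutoff, the mean of all compounds plus 3 SD, cut at about 60% in these data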;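 note: higher means less SRC3-driven luciferase light from the GAL4 reporter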
VP16 Luc counter: inhibits VP16 reporter, flagging COUP-TFII antagonist hits; shares compounds with NR2F2 inh; HEK293 Gal4-VP16 luciferase reporter, luminescence; inhibition, % at 8.5 µM; actives 25% (n = 2,500); in the data active = inhibition above about 13%
NR2F2 inh conf: COUP-TFII (NR2F2) inhibition, confirmation assay | shares compounds with NR2F2 inh | HEK293 NGFI-A luciferase reporter, luminescence | inhibition, % at 8.5 µM | actives 45% (n = 2,500) | AID 687008;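 active = mean inhibition over three repeats above a set limit taken from the earlier primary screen, cut at about 38% in these data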
Each line names hits and unclear results; the compound was inactive in the other large screens (follow-up assays come after a bar, where shown).

CN(CCc1ccccc1)C(=O)c1cc2ccccn2n1	none (no result: NCOA1 inh, Gli-Sufu antag, LRH-1 inv ag, SRC3 inh)
O=C(CSc1ncccc1C(=O)O)Nc1ccc2c(c1)OCCO2	NR2F2 inh 55 | VP16 Luc counter inactive | NR2F2 inh conf inactive
COCc1[nH]nc2c1C(c1ccc(F)cc1)N(c1ccccc1)C2=O (stereo not drawn)	none (no result: NCOA1 inh, Gli-Sufu antag, LRH-1 inv ag, SRC3 inh)
Cc1cc(C(=O)COC(=O)c2ccco2)c(C)n1Cc1ccco1	NR2F2 inh 58 | VP16 Luc counter inactive | NR2F2 inh conf inactive
OC1(c2cccs2)CN(c2ccc(Cl)cc2)C2=[N+]1CCCC2 (stereo not drawn)	none
CN(CC(=O)Nc1cccc(S(=O)(=O)N2CCCC2)c1)CC(=O)Nc1ccc(Cl)c(C(F)(F)F)c1	NR2F2 inh 42 | VP16 Luc counter inactive | NR2F2 inh conf inactive
CCCCC(=O)c1ccc(O)cc1O	NR2F2 inh 103 | VP16 Luc counter inactive | NR2F2 inh conf inactive
CCOC(=O)C1CCN(CC(=O)Nc2c(C(=O)OC)[nH]c3ccccc23)CC1	none (no result: NCOA1 inh, Gli-Sufu antag, LRH-1 inv ag, SRC3 inh)
CCOC(=O)C(NC(=O)c1ccccc1)(Nc1cccc(C)n1)C(F)(F)F (stereo not drawn)	NR2F2 inh 39 | VP16 Luc counter inactive | NR2F2 inh conf inactive
CC1CCc2nc(NC(=O)C3COc4ccccc4O3)sc2C1 (stereo not drawn)	NR2F2 inh 63.6 | VP16 Luc counter 18.2 | NR2F2 inh conf 56.7
CN(CC1CCCO1)S(=O)(=O)c1ccc(C(=O)Nc2ccc3c(c2)OCO3)cc1 (stereo not drawn)	none
C/C(CC(C)(C)C1CCCCC1)=N\NC(N)=S	NR2F2 inh 58.7, SRC3 inh 61.8 | VP16 Luc counter 17.1 | NR2F2 inh conf 64.0
O=C(NNC1=Nc2ccccc2SC1)c1ccccc1F	NR2F2 inh 38.1 | VP16 Luc counter inactive | NR2F2 inh conf inactive
COC(=O)c1ccc(N2C(c3cc(OC)cc(OC)c3)=Cc3ccc(OC)cc3C2CC(=O)c2ccco2)cc1 (stereo not drawn)	none (no result: NCOA1 inh, Gli-Sufu antag, SRC3 inh)
Cn1c(CN2CCCCC2)nc2cc(NC(=O)c3ccc(Cl)cc3)ccc21	NR2F2 inh 62 | VP16 Luc counter inactive | NR2F2 inh conf 48
COc1ccc(Cl)cc1Nc1cc(C)nc2ncnn12	none (no result: Gli-Sufu antag)
CN(c1ccccc1)S(=O)(=O)c1ccc(Cl)c(C(=O)Nc2ccncc2)c1	NR2F2 inh 40.5 | VP16 Luc counter inactive | NR2F2 inh conf inactive
CC(C)(C)C1CCC(OC(=O)C[N+]2(C)CCCC2)CC1 (stereo not drawn)	none
OC(CN1CCN(c2cccc(Cl)c2)CC1)c1ccccc1 (stereo not drawn)	none
O=c1cccc2c1c1cc[nH]c3ccc(=O)n2c31	NR2F2 inh 45.5 | VP16 Luc counter inactive | NR2F2 inh conf inactive
COc1ccc(-c2coc3c(C(=O)NCc4ccc(OC)c(OC)c4)cccc23)c(C)c1	NR2F2 inh 79 (no result: Gli-Sufu antag) | VP16 Luc counter inactive | NR2F2 inh conf 69
O=C(CSC1CCc2ccccc21)NN=Cc1ccco1 (stereo not drawn)	none (no result: NCOA1 inh, Gli-Sufu antag, LRH-1 inv ag, SRC3 inh)
Cn1cc(-c2coc3c(C(=O)NCc4cccnc4)cccc23)cn1	none (no result: Gli-Sufu antag)
CC(C)c1ccc(-n2c(-c3ccccc3)c[n+]3c2CCc2ccccc2-3)cc1	Gli-Sufu antag 85, LRH-1 inv ag 81, NR2F2 inh 89, SRC3 inh 77 | VP16 Luc counter 28 | NR2F2 inh conf 87
COc1ccccc1CCNC(=O)C(C)n1nc(C)c2c(C)n(-c3ccccc3)nc2c1=O (stereo not drawn)	none
O=C(Nc1ccc(Oc2ccccc2)cc1)c1csc([C@@H]2C[C@H](O)[C@@H](CO)O2)n1	NR2F2 inh 52.0 (no result: Gli-Sufu antag) | VP16 Luc counter inactive | NR2F2 inh conf inactive
COc1ccc(CNc2nn3c(-c4cccc(C(=O)N(C)C)c4)cnc3s2)cc1	none (no result: Gli-Sufu antag)
CN1OC[C@@H]2CN[C@H](c3ccc(-n4ccnc4)cc3)C[C@@H]21	none (no result: NCOA1 inh, Gli-Sufu antag, LRH-1 inv ag, SRC3 inh)
Cc1ccc(C(=O)N2CCCC(C(=O)c3cc(F)ccc3F)C2)s1 (stereo not drawn)	none
COC(=O)C1=C(C)N(Cc2ccccc2C(F)(F)F)C(=NCc2ccc(OC)cc2)NC1c1ccc(Cl)cc1 (stereo not drawn)	none (no result: NCOA1 inh, Gli-Sufu antag, LRH-1 inv ag, SRC3 inh)
CCN(CC)CCC(=O)N1C/C(=C/c2ccccc2)C(=O)/C(=C\c2ccccc2)C1	NR2F2 inh 74.5 | VP16 Luc counter 66.7 | NR2F2 inh conf 65.2
Cc1cccc(Oc2ccc(N)cc2)c1	none
CCN(CC)c1ccc(C(=C2C=CC(=[N+](CC)CC)C=C2)c2ccccc2)cc1	Gli-Sufu antag 92.3, LRH-1 inv ag 94.9, NCOA2 inhibitor 94.3, NR2F2 inh 105.2, SRC3 inh 61.8 | VP16 Luc counter 98.2 | NR2F2 inh conf 112.7
OC[C@@H]1CN(Cc2ccc(F)cc2)C[C@H](n2cnc3c(Nc4ccccc4)ncnc32)O1	none (no result: Gli-Sufu antag)
C=CCCC1CN(Cc2ccc(OC)cc2)S(=O)(=O)c2c(F)cccc2O1 (stereo not drawn)	none (no result: NCOA1 inh, Gli-Sufu antag, LRH-1 inv ag, SRC3 inh)
CCn1cc(CCCC(=O)NCc2cccc(OC)c2)c2ccccc21	NR2F2 inh 38 | VP16 Luc counter inactive | NR2F2 inh conf inactive
CN1/C(=C/C(=O)C2CCC2)Sc2ccccc21	none
COCCC(=O)Nc1ccc2c(c1)CN(C(=O)CSC)CC2	none
O=C(CCc1ccc(S(=O)(=O)N2CCOCC2)cc1)Nc1nc(COc2ccccc2)cs1	NR2F2 inh 39 | VP16 Luc counter inactive | NR2F2 inh conf inactive
CCCCCCCCN1C(=O)[C@@H](CC(=O)NCCCN2CCCC2=O)C[C@@]2(C(=O)OC)C1=C[C@H](C(C)C)O[C@@H]2C1CC1	none (no result: NCOA1 inh, Gli-Sufu antag, LRH-1 inv ag, SRC3 inh)
Nc1ccc(-c2nc3ccc(C(=O)O)cc3s2)cc1	NR2F2 inh 42 | VP16 Luc counter inactive | NR2F2 inh conf inactive
CC(C)(C)c1ccc(-n2ncc3c2CCCC3NC(=O)CN2CCCC2=O)cc1 (stereo not drawn)	NR2F2 inh 43.0 | VP16 Luc counter inactive | NR2F2 inh conf inactive
Cn1nc(C(C)(C)C)cc1C(=O)N1CCCCC1c1cc(C(=O)NCc2ccc(F)cc2)no1 (stereo not drawn)	NR2F2 inh 38.5 (no result: Gli-Sufu antag) | VP16 Luc counter inactive | NR2F2 inh conf inactive
O=c1cc(-c2ccccc2)ss1	none
O=C(Nc1cccc(S(=O)(=O)N2CCCCC2)c1)c1ccc(Cl)nc1	none
CCOC(=O)C1CCN(CC(=O)Nc2c(C(=O)OC)[nH]c3ccc(Cl)cc23)CC1	NR2F2 inh 41.5 | VP16 Luc counter inactive | NR2F2 inh conf inactive
NS(=O)(=O)c1ccc(CCNc2nn3c(-c4cccc(OC(F)(F)F)c4)cnc3s2)cc1	NR2F2 inh 70.9 (no result: Gli-Sufu antag) | VP16 Luc counter 13.7 | NR2F2 inh conf 56.8
COc1ccc(/C=C/c2cc(-c3ccc(C)cc3)o[n+]2C)cc1	Gli-Sufu antag 87.4, LRH-1 inv ag 94.2, NR2F2 inh 67.3, SRC3 inh 71.5 | VP16 Luc counter 37.0 | NR2F2 inh conf 65.7
CCOC(=O)N1CCN(C(=O)c2ccccc2NC(=O)c2ccc(C(C)(C)C)cc2)CC1	none
Cc1nc(C)c(-c2ccc(SCC(=O)Nc3cccc(F)c3)nn2)s1	NR2F2 inh 47 | VP16 Luc counter inactive | NR2F2 inh conf inactive
